PubChem BioAssay
Active and inactive are the calls of the source.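 The calls were made as follows, unless noted: active = inhibition at or above 50% at 10 µM; inactive = inhibition below 50%.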

Key:
[1] = inhibitors of TNFa-induced NFkB p65 translocation, primary screen, imaging, HUVEC, MLSMR starter and 10KST1 sets (AID 438;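 active = inhibition above 20% together with a positive visual image hit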;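 also: compound added about 3h40 before a 20 min TNFalpha stimulation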;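 as to inhibition: signal is the nuclear over cytoplasmic p65 intensity ratio per well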); conditions: HUVEC TNFa-induced p65 nuclear translocation; cell count: measured here: nuclei count (cytotoxicity indicator), at 2.08 µM; inhibition: at 2 µM, stronger effect = higher value, 0% TNFa-plus-vehicle, 100% no-TNFa wells
[2] = inhibitors of mutant huntingtin aggregation, primary screen, imaging, exon1htt(103Q)mCFP cells, high-content imaging (AID 483;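 active = visual image review flags a hit and inhibition of aggregation exceeds 20%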;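 also: compound exposure lasted 3 days before fixation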;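 as to nuclei count: percent of the per-plate median nuclei count of sample wells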); conditions: exon1htt(103Q)mCFP cell line, aggregate imaging, at 2 µM; inhibition of aggregation: stronger effect = higher value; nuclei count: measured here: cell count, toxicity
[3] = inhibitors of E-selectin induction by TNFa, primary screen, imaging, HUVEC, immunofluorescence, MLSMR starter and 10KST1 sets (AID 487;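 active = visually confirmed hit in the image check and inhibition above 20%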;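 as to inhibition: signal is fraction of cell area covered by stained E-selectin grains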;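 as to nuclei count: 100% = median nuclei count of all wells on the same plate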); conditions: HUVEC TNFalpha-induced E-selectin immunofluorescence imaging, at 2 µM; inhibition: stronger effect = higher value; nuclei count: measured here: cell number, toxicity
[4] = biological target: Voltage-gated potassium channel subunit beta-2 (Rattus norvegicus) (UniProt P62483); assay: KvBeta enzyme negative modulators, primary screen, biochemical, NADPH fluorescence (AID 622;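 active = fluorescence slope higher than the sample average by over 3 SD, cut at about -0.22 in these data, passing the limit was not always enough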;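 also: slope of raw intensity against log time taken from 70 to 1610 s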); conditions: recombinant KvBeta, 4-cyanobenzaldehyde reduction, at 10 µM, stronger effect = higher value
[5] = biological target: Voltage-gated potassium channel subunit beta-2 (Rattus norvegicus) (UniProt P62483); assay: KvBeta positive modulators, primary screen, biochemical, NADPH fluorescence (AID 623;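 active = NADPH fluorescence slope more negative than the mean of all samples by about 3 SD, 99.7% confidence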;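 also: fluorescence intensity change per second fitted from 20 to 320 s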); conditions: Recombinant KvBeta, NADPH fluorescence decrease slope, 10 min; at 10 µM; stronger effect = lower value
[6] = biological target: Alpha-2C adrenergic receptor (Homo sapiens) (UniProt P18825); assay: modulators of alpha2C/GIRK thallium flux, primary screen, cell-based, HEK293 alpha2C/GIRK1/2 (AID 624;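 active = fluorescence slope after compound addition differing from the mean of all screened samples at 99.7% confidence, in either direction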;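 also: slope of fluorescence ratio to pre-addition baseline per second over 15 to 24 s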); conditions: thallium flux BTC fluorescence, at 10 µM, actives lie on both sides
[7] = inhibitors of Sendai virus-induced IRF3 signaling, primary screen, TLR/RLR signaling modifier project, cell-based, Sendai virus stimulus, luciferase, 10K MLSCN set (AID 602276); conditions: HEK293 RL24 IRF3 luciferase reporter, at 10 µM, stronger effect = higher value;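 also: firefly luciferase from ISG56 promoter only with Renilla not read in this screen; 0% = Sendai virus plus DMSO and 100% = medium plus DMSO without virus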
[8] = inhibitors of poly I:C-induced TLR3 signaling, primary screen, cell-based, poly I:C stimulus, luciferase, 10K MLSCN set (AID 602277;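 active = inhibition of the reporter signal at or above 50%; inactive = inhibition below 50%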); conditions: HEK293-TLR3 RL24 IRF3 luciferase reporter, at 10 µM, stronger effect = higher value

Voltage-gated potassium channel subunit beta-2 (Rattus norvegicus), sequence (P62483 whole entry, looked up): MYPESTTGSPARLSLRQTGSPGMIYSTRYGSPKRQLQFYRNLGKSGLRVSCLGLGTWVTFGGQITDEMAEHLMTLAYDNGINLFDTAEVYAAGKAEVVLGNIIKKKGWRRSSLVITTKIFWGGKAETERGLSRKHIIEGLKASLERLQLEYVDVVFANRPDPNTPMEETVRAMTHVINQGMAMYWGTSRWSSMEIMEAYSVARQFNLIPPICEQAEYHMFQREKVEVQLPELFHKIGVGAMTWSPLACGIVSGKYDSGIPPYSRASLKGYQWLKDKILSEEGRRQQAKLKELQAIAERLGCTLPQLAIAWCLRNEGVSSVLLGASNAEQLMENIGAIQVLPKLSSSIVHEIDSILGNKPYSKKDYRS
Alpha-2C adrenergic receptor (Homo sapiens), sequence (P18825 whole entry, looked up): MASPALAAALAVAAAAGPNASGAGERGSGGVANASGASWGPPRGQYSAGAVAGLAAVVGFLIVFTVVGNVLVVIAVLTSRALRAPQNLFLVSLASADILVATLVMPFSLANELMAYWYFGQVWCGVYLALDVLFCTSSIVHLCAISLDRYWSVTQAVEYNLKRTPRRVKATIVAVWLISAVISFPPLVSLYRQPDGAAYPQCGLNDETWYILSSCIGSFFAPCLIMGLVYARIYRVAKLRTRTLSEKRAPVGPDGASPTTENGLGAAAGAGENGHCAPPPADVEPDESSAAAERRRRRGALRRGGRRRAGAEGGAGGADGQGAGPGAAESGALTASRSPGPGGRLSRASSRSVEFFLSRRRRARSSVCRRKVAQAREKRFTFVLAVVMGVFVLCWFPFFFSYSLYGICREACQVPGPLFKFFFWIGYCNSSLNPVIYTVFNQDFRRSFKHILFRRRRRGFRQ

SMILES | cell count [1] | inhibition [1] | inhibition of aggregation [2] | nuclei count [2] [%] | inhibition [3] | nuclei count [3] [%] | fluorescence slope [4] | NADPH fluorescence slope [5] | slope [6] | inhibition [7] | inhibition [8]
Cc1ccc(C)c(C(=O)CC2(O)C(=O)Nc3ccccc32)c1 (centres undefined) | 602 | -11% (inactive) | 23.6% (inactive) | 62.9 | -108% (inactive) | 126 | -0.416 (inactive) | -3.2e-05 (inactive) | 0.00493 (inactive) | 3.23% (inactive) | -1.7% (inactive)
COc1ccc(S(=O)(=O)N2CCC(C(=O)Nc3c(F)cccc3F)CC2)cc1 | 741 | -9.2% (inactive) | 7% (inactive) | 108 | -55.4% (inactive) | 126 | -0.392 (inactive) | 3.8e-05 (inactive) | 0.00504 (inactive) | -10.2% (inactive) | 1.61% (inactive)
CCOC(=O)c1c(C)c(C(=O)NCCN2CCOCC2)c(C)n1C | 607 | -11.6% (inactive) | 13% (inactive) | 88.4 | 1.3% (inactive) | 103 | -0.496 (inactive) | -8.5e-05 (inactive) | 0.00563 (inactive) | 13.6% (inactive) | 22.1% (inactive)
c1ccc(-c2noc(C3CCCCC3)n2)nc1 | 665 | -44.9% (inactive) | -13.4% (inactive) | 97.5 | -29.2% (inactive) | 110 | -0.52 (inactive) | -2.4e-05 (inactive) | 0.00485 (inactive) | -1.58% (inactive) | -68.3% (inactive)
CCOc1ccccc1-n1c(SCC(=O)NC(C)CC)nnc1-c1ccoc1C (centres undefined) | 608 | -2.4% (inactive) | -1.9% (inactive) | 105 | -47.9% (inactive) | 121 | -0.439 (inactive) | -3.6e-05 (inactive) | 0.00423 (inactive) | 18.6% (inactive) | 17.4% (inactive)
COc1cccc(-c2cc(C(=O)N3CCc4ccccc4C3)no2)c1 | 550 | -17% (inactive) | 1% (inactive) | 111 | 18.5% (inactive) | 99.8 | -0.445 (inactive) | 7.7e-06 (inactive) | 0.0069 (inactive) | -3.65% (inactive) | 13.4% (inactive)
O=C(C1CCN(c2nnc(-n3cccc3)s2)CC1)N1CCOCC1 | 661 | -2.9% (inactive) | 6.4% (inactive) | 123 | -50.3% (inactive) | 102 | -0.418 (inactive) | -4.1e-05 (inactive) | 0.00592 (inactive) | 7.65% (inactive) | 18% (inactive)
O=C(NCc1ccccn1)c1cc(-n2cnnc2)ccc1Cl | 365 | -3.9% (inactive) | -1.2% (inactive) | 112 | -3.1% (inactive) | 110 | -0.502 (inactive) | -3.7e-05 (inactive) | 0.00641 (inactive) | 2.94% (inactive) | 10.6% (inactive)
COc1ccc(Nc2ncc3c(n2)CC(c2ccc(OC)cc2)CC3=O)cc1 (centres undefined) | 649 | 6.3% (inactive) | -7.5% (inactive) | 101 | -5.5% (inactive) | 97 | -0.298 (inactive) | -3.8e-05 (inactive) | 0.0047 (inactive) | 5.21% (inactive) | -19.5% (inactive)
CCOC(=O)N1CCN(C(=O)CSc2nnc(-c3cccc(Cl)c3)o2)CC1 | 543 | 11.7% (inactive) | -117% (inactive) | 10.5 | -3.2% (inactive) | 96 | -0.494 (inactive) | -0.000158 (inactive) | 0.00621 (inactive) | 0.178% (inactive) | 18.7% (inactive)
CCOC(=O)C1CCN(Cc2ccc(F)c(Br)c2)CC1 | 313 | 3.4% (inactive) | -23.7% (inactive) | 110 | -156% (inactive) | 140 | -0.414 (inactive) | 2e-06 (inactive) | 0.00431 (inactive) | 9.36% (inactive) | 20.4% (inactive)
c1ccc(C2(Cn3ccc4ccccc43)OCCO2)cc1 | 311 | -13% (inactive) | -6% (inactive) | 109 | -115% (inactive) | 123 | -0.482 (inactive) | 2.6e-06 (inactive) | 0.00648 (inactive) | 4.02% (inactive) | 12% (inactive)
CCOC(=O)C1CCN(c2c(NCCN3CCN(c4ccccc4)CC3)c(=O)c2=O)CC1 | 533 | 7.8% (inactive) | 7.2% (inactive) | 96.5 | -115% (inactive) | 95.9 | -0.6 (inactive) | -1.7e-05 (inactive) | 0.00543 (inactive) | 1.01% (inactive) | 28.4% (inactive)
COC(=O)Nc1nnc(CCc2ccccc2)s1 | 547 | 3.2% (inactive) | 2.7% (inactive) | 107 | -51.8% (inactive) | 113 | -0.509 (inactive) | -4.7e-05 (inactive) | 0.00467 (inactive) | 12.3% (inactive) | 2.62% (inactive)
